Data: PMC7862700, “An all-to-all approach to the identification of sequence-specific readers for epigenetic DNA modifications on cytosine”

Columns and labels:
Assay in all cases: DAPPL (digital affinity profiling via proximity ligation, sequencing); 10 mM Tris-HCl pH 7.5, 50 mM NaCl, 1 mM DTT, 4% glycerol, room temperature, 30 min; GST-TFs on glutathione beads, 16-mer random dsDNA library, 0.1% formaldehyde crosslink after washing; high values mean tight binding
Conditions in all cases: protein: recombinant; tags: N-terminal GST; dsDNA, one strand shown
FEV = target: T1, FEV (Homo sapiens, UniProt Q99581 1-238)
T1 sequence: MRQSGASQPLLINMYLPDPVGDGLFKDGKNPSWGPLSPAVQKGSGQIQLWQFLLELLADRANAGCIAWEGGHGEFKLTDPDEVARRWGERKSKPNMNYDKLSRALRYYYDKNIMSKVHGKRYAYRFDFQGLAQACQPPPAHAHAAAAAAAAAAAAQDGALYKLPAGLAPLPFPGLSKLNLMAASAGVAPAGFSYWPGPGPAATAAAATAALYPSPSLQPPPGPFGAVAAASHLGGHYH
Summary of the method: (§1)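 Sequencing on an Illumina NextSeq500 followed washing, crosslinking with 0.1% formaldehyde, proximity ligation (BsaI/T4 ligase, 1 h, 37 °C) and PCR amplification of pools that had been incubated for 30 min at room temperature with 200 nmole of a random double-stranded 16-mer DNA library in Tris/NaCl/DTT/glycerol buffer. Each pool held DNA-barcoded human transcription factors, expressed in yeast as GST fusions and captured on glutathione beads, plus a tag-only sample. Binding signal is a hexamer's read frequency for a factor divided by its frequency in the tag-only sample.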

ETV5 = ETV5 (Homo sapiens, UniProt P41161 1-510)
Sequence of ETV5 (P41161 whole entry): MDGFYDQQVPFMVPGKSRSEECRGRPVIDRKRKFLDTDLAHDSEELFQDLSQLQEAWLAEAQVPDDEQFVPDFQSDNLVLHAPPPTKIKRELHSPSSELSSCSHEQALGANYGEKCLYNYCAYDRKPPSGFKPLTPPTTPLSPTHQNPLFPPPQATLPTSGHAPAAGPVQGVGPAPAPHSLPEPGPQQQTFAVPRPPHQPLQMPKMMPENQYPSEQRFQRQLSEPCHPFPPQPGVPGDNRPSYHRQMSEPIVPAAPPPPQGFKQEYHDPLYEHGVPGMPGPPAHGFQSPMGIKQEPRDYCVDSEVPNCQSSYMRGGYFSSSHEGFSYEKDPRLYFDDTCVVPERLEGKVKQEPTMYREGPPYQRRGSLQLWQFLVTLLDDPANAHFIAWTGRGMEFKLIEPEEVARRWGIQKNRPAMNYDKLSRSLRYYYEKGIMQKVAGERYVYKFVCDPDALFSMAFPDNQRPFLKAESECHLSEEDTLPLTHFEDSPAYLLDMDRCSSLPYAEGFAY
Summary of the method: as §1

SPIC = target: T2, SPIC (Homo sapiens, UniProt Q8N5J4 1-248)
T2 sequence: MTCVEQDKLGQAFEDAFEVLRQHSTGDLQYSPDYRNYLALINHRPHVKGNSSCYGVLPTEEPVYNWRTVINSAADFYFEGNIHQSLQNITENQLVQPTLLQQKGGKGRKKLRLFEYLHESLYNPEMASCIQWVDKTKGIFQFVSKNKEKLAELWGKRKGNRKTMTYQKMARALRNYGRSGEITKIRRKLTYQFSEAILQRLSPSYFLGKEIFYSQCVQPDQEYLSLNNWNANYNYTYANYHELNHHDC
Summary of the method: as §1

ELF4 = ELF4 (Homo sapiens, UniProt Q99607 1-663)
Sequence of ELF4 (Q99607 whole entry): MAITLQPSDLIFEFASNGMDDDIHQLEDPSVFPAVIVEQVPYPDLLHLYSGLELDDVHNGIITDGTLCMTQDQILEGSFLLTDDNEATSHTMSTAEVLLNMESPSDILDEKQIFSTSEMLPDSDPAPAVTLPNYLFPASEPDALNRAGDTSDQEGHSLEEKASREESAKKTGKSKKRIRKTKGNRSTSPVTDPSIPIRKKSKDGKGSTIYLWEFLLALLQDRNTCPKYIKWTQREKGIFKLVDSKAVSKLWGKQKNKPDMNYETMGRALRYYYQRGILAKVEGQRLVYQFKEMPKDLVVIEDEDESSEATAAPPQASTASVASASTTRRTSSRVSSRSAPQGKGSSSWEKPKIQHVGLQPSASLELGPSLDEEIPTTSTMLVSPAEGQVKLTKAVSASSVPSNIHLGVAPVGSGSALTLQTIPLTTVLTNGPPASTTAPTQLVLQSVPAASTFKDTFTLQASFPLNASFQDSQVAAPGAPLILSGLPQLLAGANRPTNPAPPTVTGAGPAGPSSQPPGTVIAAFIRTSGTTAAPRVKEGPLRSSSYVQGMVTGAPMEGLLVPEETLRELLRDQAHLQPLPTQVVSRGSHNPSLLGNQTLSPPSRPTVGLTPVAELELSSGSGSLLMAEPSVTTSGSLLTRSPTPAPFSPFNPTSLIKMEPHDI
Summary of the method: as §1

ELK4 = target: T3, ELK4 (Homo sapiens, UniProt P28324-2 1-405)
T3 sequence: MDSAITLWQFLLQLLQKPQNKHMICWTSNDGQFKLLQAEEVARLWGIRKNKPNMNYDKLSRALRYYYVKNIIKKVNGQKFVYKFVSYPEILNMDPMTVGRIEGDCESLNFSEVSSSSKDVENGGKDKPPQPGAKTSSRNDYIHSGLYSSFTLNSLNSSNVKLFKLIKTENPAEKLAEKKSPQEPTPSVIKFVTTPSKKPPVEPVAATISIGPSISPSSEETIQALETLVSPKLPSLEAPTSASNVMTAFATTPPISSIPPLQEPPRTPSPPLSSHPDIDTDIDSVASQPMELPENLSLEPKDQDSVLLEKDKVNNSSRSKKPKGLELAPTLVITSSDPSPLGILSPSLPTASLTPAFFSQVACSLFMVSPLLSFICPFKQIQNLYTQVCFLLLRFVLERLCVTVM
Summary of the method: as §1

ETV2 = target: T4, ETV2 (Homo sapiens, UniProt O00321 1-342)
T4 sequence: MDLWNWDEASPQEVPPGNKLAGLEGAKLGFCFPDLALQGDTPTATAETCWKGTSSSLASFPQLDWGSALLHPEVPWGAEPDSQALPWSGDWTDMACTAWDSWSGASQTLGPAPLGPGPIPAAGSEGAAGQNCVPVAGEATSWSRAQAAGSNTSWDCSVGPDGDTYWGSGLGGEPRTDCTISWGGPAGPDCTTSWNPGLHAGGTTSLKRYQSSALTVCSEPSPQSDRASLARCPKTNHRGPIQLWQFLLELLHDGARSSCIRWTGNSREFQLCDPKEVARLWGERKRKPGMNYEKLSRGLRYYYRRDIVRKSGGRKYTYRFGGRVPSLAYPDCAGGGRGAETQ
Summary of the method: as §1

ELF3 = target: T5, ELF3 (Homo sapiens, UniProt P78545 1-371)
T5 sequence: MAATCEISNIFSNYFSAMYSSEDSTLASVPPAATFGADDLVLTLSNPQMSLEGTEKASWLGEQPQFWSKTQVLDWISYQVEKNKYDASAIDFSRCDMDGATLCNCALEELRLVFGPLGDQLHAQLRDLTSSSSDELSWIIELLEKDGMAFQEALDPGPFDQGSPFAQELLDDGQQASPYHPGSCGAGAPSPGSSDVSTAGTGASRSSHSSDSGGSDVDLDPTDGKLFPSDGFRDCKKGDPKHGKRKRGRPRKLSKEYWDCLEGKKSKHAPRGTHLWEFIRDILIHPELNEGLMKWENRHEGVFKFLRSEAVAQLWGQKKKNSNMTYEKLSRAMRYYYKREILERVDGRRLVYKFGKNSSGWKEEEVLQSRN
Summary of the method: as §1

CRX = CRX (Homo sapiens, UniProt O43186 1-299)
Sequence of CRX (O43186 whole entry): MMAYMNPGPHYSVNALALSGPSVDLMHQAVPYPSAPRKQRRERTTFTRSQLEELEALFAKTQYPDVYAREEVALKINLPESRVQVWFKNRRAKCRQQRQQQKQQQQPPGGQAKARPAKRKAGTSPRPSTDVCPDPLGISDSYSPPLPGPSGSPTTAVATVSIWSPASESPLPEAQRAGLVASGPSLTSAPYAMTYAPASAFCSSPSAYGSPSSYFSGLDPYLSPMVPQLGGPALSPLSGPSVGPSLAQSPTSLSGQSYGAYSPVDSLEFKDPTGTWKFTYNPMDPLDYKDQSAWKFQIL
Summary of the method: as §1

ETV1 = ETV1 (Homo sapiens, UniProt P50549 1-477)
Sequence of ETV1 (P50549 whole entry): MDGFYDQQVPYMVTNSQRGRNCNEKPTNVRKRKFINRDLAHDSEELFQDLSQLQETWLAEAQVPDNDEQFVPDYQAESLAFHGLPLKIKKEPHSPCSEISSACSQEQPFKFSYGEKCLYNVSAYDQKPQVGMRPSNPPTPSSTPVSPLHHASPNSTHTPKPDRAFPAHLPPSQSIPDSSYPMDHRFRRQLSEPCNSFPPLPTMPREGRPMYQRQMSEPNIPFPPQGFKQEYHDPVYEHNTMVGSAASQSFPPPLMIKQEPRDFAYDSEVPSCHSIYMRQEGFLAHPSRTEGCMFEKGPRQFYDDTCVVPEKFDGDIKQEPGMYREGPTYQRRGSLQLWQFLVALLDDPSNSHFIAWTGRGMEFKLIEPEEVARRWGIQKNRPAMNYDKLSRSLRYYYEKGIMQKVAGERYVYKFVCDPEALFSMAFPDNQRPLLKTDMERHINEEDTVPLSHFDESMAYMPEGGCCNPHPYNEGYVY
Summary of the method: as §1

ERF = target: T6, ERF (Homo sapiens, UniProt P50548 1-548)
T6 sequence: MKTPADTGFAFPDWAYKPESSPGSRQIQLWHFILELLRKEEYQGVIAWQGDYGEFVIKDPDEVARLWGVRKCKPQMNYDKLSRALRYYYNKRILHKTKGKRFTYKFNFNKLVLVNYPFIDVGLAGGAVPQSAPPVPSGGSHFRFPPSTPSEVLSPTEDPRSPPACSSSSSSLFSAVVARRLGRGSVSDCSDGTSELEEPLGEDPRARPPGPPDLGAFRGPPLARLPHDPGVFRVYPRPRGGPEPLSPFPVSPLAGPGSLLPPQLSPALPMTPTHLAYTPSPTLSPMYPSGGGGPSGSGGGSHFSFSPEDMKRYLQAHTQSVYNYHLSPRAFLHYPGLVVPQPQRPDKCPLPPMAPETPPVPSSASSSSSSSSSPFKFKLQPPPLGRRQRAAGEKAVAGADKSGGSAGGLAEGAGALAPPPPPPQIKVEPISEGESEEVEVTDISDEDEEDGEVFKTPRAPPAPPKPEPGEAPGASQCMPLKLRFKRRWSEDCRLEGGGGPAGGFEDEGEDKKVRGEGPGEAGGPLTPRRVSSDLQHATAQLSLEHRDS
Summary of the method: as §1

ETV3L = target: T7, ETV3L (Homo sapiens, UniProt Q6ZN32 1-361)
T7 sequence: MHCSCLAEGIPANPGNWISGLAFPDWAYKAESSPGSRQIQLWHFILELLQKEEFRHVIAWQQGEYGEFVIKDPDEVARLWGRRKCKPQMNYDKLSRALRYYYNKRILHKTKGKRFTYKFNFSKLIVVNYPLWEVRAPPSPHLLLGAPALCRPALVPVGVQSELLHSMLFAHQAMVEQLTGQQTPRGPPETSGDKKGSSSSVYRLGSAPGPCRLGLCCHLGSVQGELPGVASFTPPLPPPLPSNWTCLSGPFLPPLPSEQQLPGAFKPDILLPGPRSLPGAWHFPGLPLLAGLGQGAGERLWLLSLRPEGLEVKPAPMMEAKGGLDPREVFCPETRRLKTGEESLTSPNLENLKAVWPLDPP
Summary of the method: as §1

ETS2 = target: T8, ETS2 (Homo sapiens, UniProt P15036 1-469)
T8 sequence: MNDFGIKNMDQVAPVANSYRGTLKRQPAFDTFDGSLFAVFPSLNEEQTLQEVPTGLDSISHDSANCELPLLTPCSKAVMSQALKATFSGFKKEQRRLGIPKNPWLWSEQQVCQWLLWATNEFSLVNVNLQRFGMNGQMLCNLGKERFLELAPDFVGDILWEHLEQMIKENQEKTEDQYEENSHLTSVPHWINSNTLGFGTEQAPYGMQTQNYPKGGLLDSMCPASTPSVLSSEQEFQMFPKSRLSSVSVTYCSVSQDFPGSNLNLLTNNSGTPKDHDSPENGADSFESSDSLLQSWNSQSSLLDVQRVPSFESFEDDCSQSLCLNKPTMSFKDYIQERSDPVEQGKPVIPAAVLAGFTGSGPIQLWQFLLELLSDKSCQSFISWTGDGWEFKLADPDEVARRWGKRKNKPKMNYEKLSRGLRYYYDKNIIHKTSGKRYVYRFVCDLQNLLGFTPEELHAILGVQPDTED
Summary of the method: as §1

SPDEF = target: T9, SPDEF (Homo sapiens, UniProt O95238 1-335)
T9 sequence: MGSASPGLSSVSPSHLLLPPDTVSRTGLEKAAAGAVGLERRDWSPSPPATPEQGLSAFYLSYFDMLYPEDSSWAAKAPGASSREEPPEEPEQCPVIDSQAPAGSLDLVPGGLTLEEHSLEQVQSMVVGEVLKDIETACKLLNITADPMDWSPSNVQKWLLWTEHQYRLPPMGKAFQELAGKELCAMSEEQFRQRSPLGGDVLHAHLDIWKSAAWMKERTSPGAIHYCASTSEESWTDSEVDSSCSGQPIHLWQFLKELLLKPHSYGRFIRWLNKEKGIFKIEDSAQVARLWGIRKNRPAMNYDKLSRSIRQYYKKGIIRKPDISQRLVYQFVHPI
Summary of the method: as §1

ETV7 = target: T10, ETV7 (Homo sapiens, UniProt Q9Y603 1-341)
T10 sequence: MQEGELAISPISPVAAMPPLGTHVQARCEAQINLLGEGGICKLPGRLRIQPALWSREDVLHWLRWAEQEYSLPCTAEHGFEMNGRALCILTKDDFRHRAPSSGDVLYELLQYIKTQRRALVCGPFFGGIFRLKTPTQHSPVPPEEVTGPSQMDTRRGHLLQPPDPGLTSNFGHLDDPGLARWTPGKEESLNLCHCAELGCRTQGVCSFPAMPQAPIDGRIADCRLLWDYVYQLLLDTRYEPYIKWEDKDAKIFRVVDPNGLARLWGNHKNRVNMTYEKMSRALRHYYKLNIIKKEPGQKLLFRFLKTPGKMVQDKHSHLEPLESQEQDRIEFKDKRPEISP
Summary of the method: as §1

ELF5 = target: T11, ELF5 (Homo sapiens, UniProt Q9UKW6-2 1-255)
T11 sequence: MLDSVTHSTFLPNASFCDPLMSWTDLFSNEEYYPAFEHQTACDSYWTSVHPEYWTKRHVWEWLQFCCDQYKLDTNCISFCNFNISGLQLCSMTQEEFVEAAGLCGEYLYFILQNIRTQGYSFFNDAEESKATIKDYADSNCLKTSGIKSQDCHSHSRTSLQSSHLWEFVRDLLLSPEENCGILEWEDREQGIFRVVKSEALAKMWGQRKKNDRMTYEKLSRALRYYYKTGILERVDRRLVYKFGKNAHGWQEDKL
Summary of the method: as §1

ETV3 = target: T12, ETV3 (Homo sapiens, UniProt P41162-2 1-143)
T12 sequence: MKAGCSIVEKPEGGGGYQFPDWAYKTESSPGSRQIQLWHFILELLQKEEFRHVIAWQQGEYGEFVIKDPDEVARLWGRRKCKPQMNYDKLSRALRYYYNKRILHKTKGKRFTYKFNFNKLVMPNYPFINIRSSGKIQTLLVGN
Summary of the method: as §1

ETV6 = ETV6 (Homo sapiens, UniProt P41212 1-452)
Sequence of ETV6 (P41212 whole entry): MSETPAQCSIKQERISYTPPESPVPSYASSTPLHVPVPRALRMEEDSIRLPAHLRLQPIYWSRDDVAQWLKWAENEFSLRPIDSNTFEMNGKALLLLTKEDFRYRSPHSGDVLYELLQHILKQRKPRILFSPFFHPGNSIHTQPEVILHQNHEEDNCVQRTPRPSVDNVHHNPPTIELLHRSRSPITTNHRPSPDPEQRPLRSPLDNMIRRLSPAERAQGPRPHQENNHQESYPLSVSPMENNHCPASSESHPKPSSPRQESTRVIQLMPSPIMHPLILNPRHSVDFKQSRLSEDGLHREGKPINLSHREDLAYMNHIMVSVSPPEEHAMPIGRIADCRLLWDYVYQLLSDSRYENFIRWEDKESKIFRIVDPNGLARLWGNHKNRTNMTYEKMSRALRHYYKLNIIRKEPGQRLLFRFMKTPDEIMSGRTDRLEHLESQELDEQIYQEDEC
Summary of the method: as §1

Sequence	binding signal (FEV)	binding signal (ETV5)	binding signal (SPIC)	binding signal (ELF4)	binding signal (ELK4)	binding signal (ETV2)	binding signal (ELF3)	binding signal (CRX)	binding signal (ETV1)	binding signal (ERF)	binding signal (ETV3L)	binding signal (ETS2)	binding signal (SPDEF)	binding signal (ETV7)	binding signal (ELF5)	binding signal (ETV3)	binding signal (ETV6)
TACGTC	1.24 fold enrichment (6-mer frequency, TF over GST control)	1.13 fold enrichment (6-mer frequency, TF over GST control)	1.03 fold enrichment (6-mer frequency, TF over GST control)	1.16 fold enrichment (6-mer frequency, TF over GST control)	1.14 fold enrichment (6-mer frequency, TF over GST control)	1.02 fold enrichment (6-mer frequency, TF over GST control)	1.02 fold enrichment (6-mer frequency, TF over GST control)	1 fold enrichment (6-mer frequency, TF over GST control)	1.24 fold enrichment (6-mer frequency, TF over GST control)	1.08 fold enrichment (6-mer frequency, TF over GST control)	1.27 fold enrichment (6-mer frequency, TF over GST control)	1.2 fold enrichment (6-mer frequency, TF over GST control)	1.33 fold enrichment (6-mer frequency, TF over GST control)	1.27 fold enrichment (6-mer frequency, TF over GST control)	1.23 fold enrichment (6-mer frequency, TF over GST control)	1.14 fold enrichment (6-mer frequency, TF over GST control)	1.37 fold enrichment (6-mer frequency, TF over GST control)
ATACGT	1.11 fold enrichment (6-mer frequency, TF over GST control)	1.13 fold enrichment (6-mer frequency, TF over GST control)	1.09 fold enrichment (6-mer frequency, TF over GST control)	1.08 fold enrichment (6-mer frequency, TF over GST control)	1.15 fold enrichment (6-mer frequency, TF over GST control)	1.04 fold enrichment (6-mer frequency, TF over GST control)	1.1 fold enrichment (6-mer frequency, TF over GST control)	1.01 fold enrichment (6-mer frequency, TF over GST control)	1.13 fold enrichment (6-mer frequency, TF over GST control)	1.11 fold enrichment (6-mer frequency, TF over GST control)	1.18 fold enrichment (6-mer frequency, TF over GST control)	1.19 fold enrichment (6-mer frequency, TF over GST control)	1.23 fold enrichment (6-mer frequency, TF over GST control)	1.1 fold enrichment (6-mer frequency, TF over GST control)	1.14 fold enrichment (6-mer frequency, TF over GST control)	1.14 fold enrichment (6-mer frequency, TF over GST control)	1.14 fold enrichment (6-mer frequency, TF over GST control)
TTGTTG	1.01 fold enrichment (6-mer frequency, TF over GST control)	1.08 fold enrichment (6-mer frequency, TF over GST control)	1.19 fold enrichment (6-mer frequency, TF over GST control)	1.21 fold enrichment (6-mer frequency, TF over GST control)	1.19 fold enrichment (6-mer frequency, TF over GST control)	1.09 fold enrichment (6-mer frequency, TF over GST control)	1.15 fold enrichment (6-mer frequency, TF over GST control)	1.09 fold enrichment (6-mer frequency, TF over GST control)	1.21 fold enrichment (6-mer frequency, TF over GST control)	1.13 fold enrichment (6-mer frequency, TF over GST control)	1.21 fold enrichment (6-mer frequency, TF over GST control)	1.1 fold enrichment (6-mer frequency, TF over GST control)	1.11 fold enrichment (6-mer frequency, TF over GST control)	1.12 fold enrichment (6-mer frequency, TF over GST control)	1.13 fold enrichment (6-mer frequency, TF over GST control)	1.19 fold enrichment (6-mer frequency, TF over GST control)	1.07 fold enrichment (6-mer frequency, TF over GST control)
